# Out of some 140,000 compounds screened, about 2,100 (1.5%) were called active. No stated cut-off is given here; in the data, active means protection mostly above about 24% (no sharp cut-off); inactive means mostly below about 26%. The list comes from a sample in which actives are over-represented; it also holds similar structures and randomly drawn compounds.
# Assay: blockers of measles virus-induced cell death – single point, MLSMR library, absorbance, measles RdRp inhibitor project, primary screen (AID 841)
# Conditions: Measles virus-infected cells, CPE protection, at 4 µM, hits give high values
row,Structure (SMILES),protection (pct of control)
1,c1ccc2sc(C3CCCNC3)nc2c1 (stereo not given),54.6% (active)
2,CC(=O)Nc1ccccc1C(=O)OCC(=O)c1cccc2ccccc12,26.2% (inactive)
3,CCN(N=Nc1nonc1OC)c1nonc1OC,5.4% (inactive)
4,CN(C)c1ccc(/C=C2\CC3C4CC=C5CC(O)CCC5(C)C4CCC3(C)C2=O)cc1 (stereo not given),2.96% (inactive)
5,Cc1ccc(N2C(=O)NC(=O)C(CCc3ccncc3)(Cc3cccc(Cl)c3Cl)C2=O)cc1 (stereo not given),7.36% (inactive)
6,Cn1c(C(=O)N2CCC(C(=O)N3CCC4(CC3)OCCO4)CC2)cc2sccc21,8.88% (inactive)
7,CN1CCN(c2cc(N3CCNCC3)ccc2[N+](=O)[O-])CC1,21.6% (inactive)
8,CNC(=O)N(C)c1nnc(C(C)(C)C)s1,54.7% (active)
9,Cc1nn(Cc2ccccc2Cl)c(Cl)c1C(=O)OC(C(=O)NC(N)=O)C(C)C (stereo not given),14% (inactive)
10,CC(C)N(CC#CCC1(O)c2ccccc2-c2ccccc21)C(C)C,14.5% (inactive)
11,Cc1cccc(OP(=O)(Oc2cccc(C)c2)OC(c2ccccc2)C(F)(F)F)c1 (stereo not given),1.45% (inactive)
12,Cc1nc2ccccn2c1P(=S)(N1CCCCC1)N1CCCCC1,4.18% (inactive)
13,CCOC(=O)C(O)(c1ccc(NC(=O)c2ccco2)c(OC)c1)C(F)(F)F (stereo not given),39.8% (active)
14,CCOC(=O)CC1=C(C(=O)OCC)C2(C(=O)N1)C(C(=O)OC)=C(N)Oc1ccccc12 (stereo not given),9.79% (inactive)
15,COc1c(O)ccc2c1-c1c3c(cc4c1C(C2)N(C)CC4)OCO3 (stereo not given),6.07% (inactive)
16,O=c1[nH]c(=S)n(C2CC2)c(O)c1/C=N/N1CCOCC1,5.81% (inactive)
17,Cc1cccc(-n2c(O)c(/C=N/N3CCOCC3)c(=O)[nH]c2=S)c1,1.74% (inactive)
18,CC(C(=O)Nc1ccc(Cl)cc1Cl)N1CC=C(c2ccccc2)CC1 (stereo not given),9.49% (inactive)
19,CCOC(=O)C(O)(c1ccc(N=Cc2ccccc2O)c(C)c1)C(F)(F)F (stereo not given),5.53% (inactive)
20,O=C1NC(=O)C(CCc2ccccn2)(Cc2cccc(Cl)c2Cl)C(=O)N1c1ccc(Br)cc1 (stereo not given),10.4% (inactive)
21,CC(=O)N(C1=NCCCS1)c1ccccc1F,62.1% (active)
22,Cc1ccnc(-n2c(C)cc(/C=C3\C(=O)NC(=S)N(C)C3=O)c2C)c1,5.91% (inactive)
23,COC(=O)C(O)(c1ccc(NC(=O)c2ccco2)c(OC)c1)C(F)(F)F (stereo not given),3.68% (inactive)
24,CCOC(=O)C(O)(c1ccc(N)c(OC)c1)C(F)(F)F (stereo not given),3.68% (inactive)
25,CN(C)C(=O)Oc1ccc(OCc2cccc[n+]2C)cc1,6.21% (inactive)
26,COC(=O)CN1C(=O)C2(C(C(=O)OC)=C(N)Oc3ccccc32)C2=C1CC(C)(C)CC2=O (stereo not given),2.86% (inactive)
27,C=CCN1C(=O)C2(C(C(=O)OCC)=C(N)Oc3c2c(=O)oc2ccccc32)c2ccccc21 (stereo not given),81% (active)
28,COc1ccc(C2N3CC(C)(C)CN23)cc1 (stereo not given),8.77% (inactive)
29,CCC(=O)CC(c1ccc([N+](=O)[O-])cc1)c1c(O)c2ccccc2oc1=O (stereo not given),15.5% (inactive)
30,O=C(C1CC(=O)N(C2CCCC2)C1)N1CCC2(CC1)OCCO2 (stereo not given),38.9% (active)

# Reference: PubChem BioAssay AID841 (Emory University Molecular Libraries Screening Center, 2007)
